About 7,900 targets were measured; listed, in parts, are those with a hit and a random draw of the rest. About 0.6% of all pairs of compound and target were hits.
compound: NC1(c2ccc(-c3nc4ccn5c(=O)[nH]nc5c4cc3-c3ccccc3)cc2)CCC1; assay: log2 fold change, soluble protein after heating vs DMSO (PISA); higher = thermal stabilisation; K562 cells, 10 uM, 30 min; active = over 0.2 and 3.5 SD of the protein, either way, in both replicates (recomputed)
Procedure, shortened: (§1)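 Quantification of soluble protein used TMTpro 16plex LC-MS/MS, with channel sums equalised. Samples were the supernatant after 21,000xg for 90 min of pooled aliquots from K562 cells (2×10^6 cells/mL) treated with 10 μM compound for 30 min, heated for 3 min over 48°C-58°C, and extracted in PBS with 0.5% NP-40 at 4°C. Values, from duplicates, describe thermal stability against control samples on a log2 fold-change scale.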

UniProt P27708, sequence (P27708 whole entry, looked up): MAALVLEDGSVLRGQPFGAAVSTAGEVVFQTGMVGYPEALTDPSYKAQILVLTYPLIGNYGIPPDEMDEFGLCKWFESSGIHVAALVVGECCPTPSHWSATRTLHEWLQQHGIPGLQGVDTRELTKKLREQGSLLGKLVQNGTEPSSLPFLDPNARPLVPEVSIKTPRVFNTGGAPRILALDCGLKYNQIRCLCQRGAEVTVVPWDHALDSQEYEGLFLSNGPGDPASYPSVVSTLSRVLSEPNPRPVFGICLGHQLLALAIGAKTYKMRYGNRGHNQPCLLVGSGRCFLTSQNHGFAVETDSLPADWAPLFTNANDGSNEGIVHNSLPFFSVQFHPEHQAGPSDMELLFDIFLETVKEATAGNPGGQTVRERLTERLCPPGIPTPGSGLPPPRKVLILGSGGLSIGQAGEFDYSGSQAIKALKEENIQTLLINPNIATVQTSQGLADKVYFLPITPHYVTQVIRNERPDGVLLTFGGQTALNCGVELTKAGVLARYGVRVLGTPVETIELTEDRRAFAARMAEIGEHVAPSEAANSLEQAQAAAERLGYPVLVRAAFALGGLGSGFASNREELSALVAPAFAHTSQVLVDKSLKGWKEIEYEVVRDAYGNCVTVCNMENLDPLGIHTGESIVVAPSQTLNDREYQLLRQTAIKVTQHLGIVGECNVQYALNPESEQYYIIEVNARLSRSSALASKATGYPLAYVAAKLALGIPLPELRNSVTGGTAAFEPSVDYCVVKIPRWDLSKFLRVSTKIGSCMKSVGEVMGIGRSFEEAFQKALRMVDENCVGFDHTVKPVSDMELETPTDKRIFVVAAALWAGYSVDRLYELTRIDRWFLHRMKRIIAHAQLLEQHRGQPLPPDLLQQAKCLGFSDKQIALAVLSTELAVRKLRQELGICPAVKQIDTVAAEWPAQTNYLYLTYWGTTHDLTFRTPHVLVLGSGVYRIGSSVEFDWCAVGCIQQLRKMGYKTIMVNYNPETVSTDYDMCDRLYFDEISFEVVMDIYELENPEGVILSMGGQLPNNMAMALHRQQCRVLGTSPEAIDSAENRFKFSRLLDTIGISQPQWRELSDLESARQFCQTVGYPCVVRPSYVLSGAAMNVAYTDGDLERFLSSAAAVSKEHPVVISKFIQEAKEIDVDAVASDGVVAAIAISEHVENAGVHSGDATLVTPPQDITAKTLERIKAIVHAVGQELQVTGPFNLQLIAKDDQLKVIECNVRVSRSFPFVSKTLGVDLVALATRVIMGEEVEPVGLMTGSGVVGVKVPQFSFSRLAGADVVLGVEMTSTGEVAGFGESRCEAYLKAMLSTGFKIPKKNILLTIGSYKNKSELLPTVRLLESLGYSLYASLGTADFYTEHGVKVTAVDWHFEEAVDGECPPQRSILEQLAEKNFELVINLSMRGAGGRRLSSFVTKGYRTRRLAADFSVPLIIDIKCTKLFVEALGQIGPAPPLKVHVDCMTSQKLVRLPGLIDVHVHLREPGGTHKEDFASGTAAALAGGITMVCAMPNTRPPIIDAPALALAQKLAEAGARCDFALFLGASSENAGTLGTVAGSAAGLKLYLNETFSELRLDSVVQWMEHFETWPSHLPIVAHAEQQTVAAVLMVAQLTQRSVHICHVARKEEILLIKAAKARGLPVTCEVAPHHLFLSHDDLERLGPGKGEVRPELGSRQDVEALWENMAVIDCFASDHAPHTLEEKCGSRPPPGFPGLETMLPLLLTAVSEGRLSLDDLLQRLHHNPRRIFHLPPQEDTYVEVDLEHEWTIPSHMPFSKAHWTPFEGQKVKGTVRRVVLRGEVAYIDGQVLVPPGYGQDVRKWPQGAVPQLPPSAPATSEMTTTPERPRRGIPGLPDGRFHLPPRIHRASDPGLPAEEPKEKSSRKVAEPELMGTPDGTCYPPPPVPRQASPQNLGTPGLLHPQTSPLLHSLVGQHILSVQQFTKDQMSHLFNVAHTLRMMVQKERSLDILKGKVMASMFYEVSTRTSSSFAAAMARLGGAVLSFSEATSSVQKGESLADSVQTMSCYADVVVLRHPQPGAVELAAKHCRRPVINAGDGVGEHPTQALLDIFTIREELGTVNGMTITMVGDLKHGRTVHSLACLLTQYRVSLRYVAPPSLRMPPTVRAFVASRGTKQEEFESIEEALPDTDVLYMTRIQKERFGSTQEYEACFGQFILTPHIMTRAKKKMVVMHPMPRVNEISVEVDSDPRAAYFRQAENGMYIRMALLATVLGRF
UniProt P42574, sequence (P42574 whole entry, looked up): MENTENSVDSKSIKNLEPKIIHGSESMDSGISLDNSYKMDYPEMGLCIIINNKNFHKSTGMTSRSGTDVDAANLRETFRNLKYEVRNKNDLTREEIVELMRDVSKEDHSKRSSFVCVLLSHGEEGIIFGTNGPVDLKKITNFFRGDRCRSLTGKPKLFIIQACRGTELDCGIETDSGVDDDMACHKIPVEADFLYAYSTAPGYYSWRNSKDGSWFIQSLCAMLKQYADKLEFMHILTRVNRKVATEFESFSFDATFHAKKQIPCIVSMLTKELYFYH
UniProt P61024, sequence (P61024 whole entry, looked up): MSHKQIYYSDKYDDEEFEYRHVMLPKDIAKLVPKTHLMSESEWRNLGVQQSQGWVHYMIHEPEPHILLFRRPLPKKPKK
UniProt Q9BWU1, sequence (Q9BWU1 whole entry, looked up): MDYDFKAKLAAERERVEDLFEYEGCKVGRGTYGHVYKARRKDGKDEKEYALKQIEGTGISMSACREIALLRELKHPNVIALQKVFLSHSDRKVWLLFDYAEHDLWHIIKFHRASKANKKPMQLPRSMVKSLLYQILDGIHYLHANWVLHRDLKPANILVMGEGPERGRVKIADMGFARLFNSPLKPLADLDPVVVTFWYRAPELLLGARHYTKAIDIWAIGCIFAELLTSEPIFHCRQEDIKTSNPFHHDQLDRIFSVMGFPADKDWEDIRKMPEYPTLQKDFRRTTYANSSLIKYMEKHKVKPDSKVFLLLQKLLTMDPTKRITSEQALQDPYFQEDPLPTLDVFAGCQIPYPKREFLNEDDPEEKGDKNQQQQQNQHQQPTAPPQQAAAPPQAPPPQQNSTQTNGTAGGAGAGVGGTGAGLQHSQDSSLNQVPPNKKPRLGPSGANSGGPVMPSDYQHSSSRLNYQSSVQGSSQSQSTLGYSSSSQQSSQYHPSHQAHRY
UniProt O76031, sequence (O76031 whole entry, looked up): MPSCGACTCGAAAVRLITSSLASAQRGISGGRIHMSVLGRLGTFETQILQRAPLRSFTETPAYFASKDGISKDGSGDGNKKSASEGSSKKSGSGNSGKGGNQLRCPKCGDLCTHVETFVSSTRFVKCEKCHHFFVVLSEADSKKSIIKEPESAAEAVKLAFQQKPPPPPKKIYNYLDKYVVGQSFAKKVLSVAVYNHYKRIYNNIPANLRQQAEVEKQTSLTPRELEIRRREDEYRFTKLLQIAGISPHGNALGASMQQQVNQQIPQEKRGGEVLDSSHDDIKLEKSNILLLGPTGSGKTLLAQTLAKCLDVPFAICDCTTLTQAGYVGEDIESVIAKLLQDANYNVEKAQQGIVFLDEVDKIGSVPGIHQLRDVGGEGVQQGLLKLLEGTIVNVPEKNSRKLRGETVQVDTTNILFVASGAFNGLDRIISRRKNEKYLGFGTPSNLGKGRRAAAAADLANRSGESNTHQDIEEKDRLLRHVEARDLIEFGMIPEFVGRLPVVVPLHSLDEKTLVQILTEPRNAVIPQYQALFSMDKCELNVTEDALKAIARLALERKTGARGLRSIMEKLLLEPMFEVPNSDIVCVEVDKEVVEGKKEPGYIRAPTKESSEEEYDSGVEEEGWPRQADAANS
UniProt P30305, sequence (P30305 whole entry, looked up): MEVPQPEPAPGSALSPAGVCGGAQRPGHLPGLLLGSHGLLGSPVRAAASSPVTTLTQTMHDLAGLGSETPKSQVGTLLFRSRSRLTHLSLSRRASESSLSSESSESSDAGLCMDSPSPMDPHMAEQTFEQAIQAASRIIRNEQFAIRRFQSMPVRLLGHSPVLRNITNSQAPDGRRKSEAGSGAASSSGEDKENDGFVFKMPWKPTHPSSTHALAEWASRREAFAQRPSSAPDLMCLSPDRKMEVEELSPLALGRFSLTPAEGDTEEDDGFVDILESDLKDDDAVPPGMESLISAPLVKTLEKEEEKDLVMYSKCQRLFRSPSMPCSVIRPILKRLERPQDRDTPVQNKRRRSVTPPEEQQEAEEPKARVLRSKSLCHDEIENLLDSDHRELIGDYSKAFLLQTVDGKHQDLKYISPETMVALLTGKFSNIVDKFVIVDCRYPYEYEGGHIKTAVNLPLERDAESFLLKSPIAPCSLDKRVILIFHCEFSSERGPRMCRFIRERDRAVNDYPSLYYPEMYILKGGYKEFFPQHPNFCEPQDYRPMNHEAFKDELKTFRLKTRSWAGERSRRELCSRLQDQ
UniProt O60563, sequence (O60563 whole entry, looked up): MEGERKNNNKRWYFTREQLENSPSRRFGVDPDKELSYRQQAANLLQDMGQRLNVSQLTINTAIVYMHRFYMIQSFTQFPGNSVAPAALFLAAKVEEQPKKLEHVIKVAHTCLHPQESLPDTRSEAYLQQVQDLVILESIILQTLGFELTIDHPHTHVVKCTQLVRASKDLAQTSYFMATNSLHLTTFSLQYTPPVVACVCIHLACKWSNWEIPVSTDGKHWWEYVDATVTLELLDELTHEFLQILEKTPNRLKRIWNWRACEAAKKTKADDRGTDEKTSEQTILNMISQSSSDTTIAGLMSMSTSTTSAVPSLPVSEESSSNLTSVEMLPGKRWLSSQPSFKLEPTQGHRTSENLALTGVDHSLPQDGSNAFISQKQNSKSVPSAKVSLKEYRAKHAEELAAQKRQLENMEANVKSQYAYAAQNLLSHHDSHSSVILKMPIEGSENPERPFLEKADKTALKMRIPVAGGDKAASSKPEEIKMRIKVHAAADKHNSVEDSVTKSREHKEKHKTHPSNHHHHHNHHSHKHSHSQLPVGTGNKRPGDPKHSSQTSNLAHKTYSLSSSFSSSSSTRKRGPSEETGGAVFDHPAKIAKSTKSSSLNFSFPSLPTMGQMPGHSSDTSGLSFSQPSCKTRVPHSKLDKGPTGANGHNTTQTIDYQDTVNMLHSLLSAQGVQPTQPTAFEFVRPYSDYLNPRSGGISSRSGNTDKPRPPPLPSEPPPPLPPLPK

Row | Target | log2 fold change
1 | CLCN3 isoform 2 (UniProt P51790) | -0.17 (inactive)
2 | CASP3 (UniProt P42574) | 0.075 (inactive)
3 | CHCHD1 (UniProt Q96BP2) | -0.149 (inactive)
4 | CHKA (UniProt P35790) | 0.014 (inactive)
5 | CCNT1 (UniProt O60563) | -0.021 (inactive)
6 | CDK19 (UniProt Q9BWU1) | -0.093 (inactive)
7 | CAD (UniProt P27708) | -0.145 (inactive)
8 | CHCHD2 (UniProt Q9Y6H1) | 0.022 (inactive)
9 | CDC25B isoform 4 (UniProt P30305) | -0.157 (inactive)
10 | CHCHD4 isoform 2 (UniProt Q8N4Q1) | -0.007 (inactive)
11 | COX7C (UniProt P15954) | -0.013 (inactive)
12 | CLPX (UniProt O76031) | -0.031 (inactive)
13 | CKS1B (UniProt P61024) | -0.082 (inactive)
14 | C19orf53 (UniProt Q9UNZ5) | 0.279 (inactive)

compound: NCC(=O)Nc1ccc(-n2nc(C(F)(F)F)cc2-c2ccc3c(ccc4ccccc43)c2)cc1; assay: as above
Procedure, shortened: as §1

Row | Target | log2 fold change
15 | CNN2 (UniProt Q99439) | -0.052 (inactive)
16 | CHD4 isoform 2 (UniProt Q14839) | -0.039 (inactive)
17 | CSNK1A1 (UniProt P48729) | 0.019 (inactive)
18 | C4orf33 (UniProt Q8N1A6) | -0.061 (inactive)
19 | CRYM-AS1 (UniProt A6NIL9) | 0.042 (inactive)
20 | CDK16 isoform 2 (UniProt Q00536) | -0.061 (inactive)
21 | CIT isoform 4 (UniProt O14578) | 0 (inactive)
22 | CLPTM1L (UniProt Q96KA5) | -0.019 (inactive)
23 | CNOT2 (UniProt Q9NZN8) | -0.087 (inactive)
24 | CD151 (UniProt P48509) | 0.024 (inactive)
25 | CSNK2B (UniProt P67870) | 0.084 (inactive)
26 | COX15 (UniProt Q7KZN9) | -0.013 (inactive)
27 | CCNB1 (UniProt P14635) | 0.016 (inactive)
28 | CBX1 (UniProt P83916) | 0.004 (inactive)
29 | CNOT4 isoform 6 (UniProt O95628) | -0.026 (inactive)
30 | C9orf64 (UniProt Q5T6V5) | -0.02 (inactive)
31 | CLTB (UniProt P09497) | 0.117 (inactive)
32 | CCDC59 (UniProt Q9P031) | 0.139 (inactive)

Row | Target | log2 fold change
33 | CALCOCO2 isoform 4 (UniProt Q13137) | -0.185 (inactive)
34 | CPT1A (UniProt P50416) | -0.001 (inactive)
35 | COMMD2 (UniProt Q86X83) | 0.039 (inactive)
36 | CBR1 (UniProt P16152) | 0.037 (inactive)
37 | CLCN3 isoform 2 (UniProt P51790) | 0.024 (inactive)
38 | CASP3 (UniProt P42574) | 0.043 (inactive)
39 | CHCHD1 (UniProt Q96BP2) | -0.023 (inactive)
40 | CHKA (UniProt P35790) | 0.012 (inactive)
41 | CCNT1 (UniProt O60563) | -0.02 (inactive)
42 | CDK19 (UniProt Q9BWU1) | -0.018 (inactive)
43 | CAD (UniProt P27708) | 0.008 (inactive)
44 | CHCHD2 (UniProt Q9Y6H1) | 0.012 (inactive)
45 | CDC25B isoform 4 (UniProt P30305) | 0.088 (inactive)
46 | CHCHD4 isoform 2 (UniProt Q8N4Q1) | 0.084 (inactive)
47 | COX7C (UniProt P15954) | 0.046 (inactive)
48 | CLPX (UniProt O76031) | -0.01 (inactive)
49 | CKS1B (UniProt P61024) | 0.042 (inactive)
50 | C19orf53 (UniProt Q9UNZ5) | 0.177 (inactive)

compound: Nc1ccccc1NC(=O)c1ccc(CNC(=O)OCc2cccnc2)cc1 [entinostat]; assay: as above
Procedure, shortened: as §1

Row | Target | log2 fold change
51 | CNN2 (UniProt Q99439) | 0.08 (inactive)
52 | CHD4 isoform 2 (UniProt Q14839) | 0.022 (inactive)
53 | CSNK1A1 (UniProt P48729) | 0.023 (inactive)
54 | C4orf33 (UniProt Q8N1A6) | -0.156 (inactive)
55 | CRYM-AS1 (UniProt A6NIL9) | -0.101 (inactive)
56 | CDK16 isoform 2 (UniProt Q00536) | -0.041 (inactive)
57 | CIT isoform 4 (UniProt O14578) | 0.025 (inactive)
58 | CLPTM1L (UniProt Q96KA5) | 0.025 (inactive)
59 | CNOT2 (UniProt Q9NZN8) | -0.023 (inactive)
60 | CD151 (UniProt P48509) | 0.094 (inactive)
61 | CSNK2B (UniProt P67870) | -0.008 (inactive)
62 | COX15 (UniProt Q7KZN9) | 0.004 (inactive)
63 | CCNB1 (UniProt P14635) | -0.002 (inactive)
64 | CBX1 (UniProt P83916) | 0.017 (inactive)
65 | CNOT4 isoform 6 (UniProt O95628) | -0.009 (inactive)
66 | C9orf64 (UniProt Q5T6V5) | 0.088 (inactive)
67 | CLTB (UniProt P09497) | -0.076 (inactive)
68 | CCDC59 (UniProt Q9P031) | -0.149 (inactive)

Row | Target | log2 fold change
69 | CALCOCO2 isoform 4 (UniProt Q13137) | -0.006 (inactive)
70 | CPT1A (UniProt P50416) | -0.005 (inactive)
71 | COMMD2 (UniProt Q86X83) | -0.062 (inactive)
72 | CBR1 (UniProt P16152) | -0.008 (inactive)
73 | CLCN3 isoform 2 (UniProt P51790) | 0.019 (inactive)
74 | CASP3 (UniProt P42574) | -0.029 (inactive)
75 | CHCHD1 (UniProt Q96BP2) | 0.03 (inactive)
76 | CHKA (UniProt P35790) | -0.023 (inactive)
77 | CCNT1 (UniProt O60563) | 0.034 (inactive)
78 | CDK19 (UniProt Q9BWU1) | -0.085 (inactive)
79 | CAD (UniProt P27708) | -0.026 (inactive)
80 | CHCHD2 (UniProt Q9Y6H1) | -0.01 (inactive)
81 | CDC25B isoform 4 (UniProt P30305) | 0.047 (inactive)
82 | CHCHD4 isoform 2 (UniProt Q8N4Q1) | 0.339 (inactive)
83 | COX7C (UniProt P15954) | 0.014 (inactive)
84 | CLPX (UniProt O76031) | -0.019 (inactive)
85 | CKS1B (UniProt P61024) | -0.02 (inactive)
86 | C19orf53 (UniProt Q9UNZ5) | -0.026 (inactive)

From the supplement of paper PMC10849652
